The source of these data is PubChem BioAssay AID624256 (NMMLSC, 2012).

The whole screen tested about 360,000 compounds, of which about 3,700 (1%) were called active. Roughly 2% stayed inconclusive and do not appear here. This is one part of a sample in which actives are shown more often than they occur.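 Rule for the calls: active = normalized GFP-positive differentiation at or above the plate's own cutoff, the solvent-only control mean plus 3 SD; inconclusive = no clear call, values can overlap the other calls; inactive = the rest.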

This test is described as follows: HoxA9-arrested leukemia cell differentiation promoters – flow cytometry, MLPCN library, primary screen (AID 624256).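 For GFP+ MAC1+ double positive: cells exposed to compound for four days before flow analysis.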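 For normalized GFP-positive differentiation: cells exposed to compound for four days before flow analysis; 0% = DMSO wells and 100% = fulvestrant positive control at 5 µM.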 The conditions noted are these: ER-HoxA9 myeloid progenitors, lysozyme-GFP differentiation, at 10 µM; GFP+ MAC1+ double positive: measured here: differentiation confirmed by MAC1 staining, stronger effect = higher value; normalized GFP-positive differentiation: stronger effect = higher value.
Regarding `CCOC(=O)c1cc(-c2nnc(-c3cc(OC)c(OC)c(OC)c3)o2)c(C)nc1C`, the GFP+ MAC1+ double positive amounted to 0.3% and the result was inactive.

Regarding `CCCCn1nnnc1C(c1cccc(OC)c1OC)N1CCN(C/C=C/c2ccccc2)CC1` (centres undefined), the GFP+ MAC1+ double positive is 1% and the compound was classed as inactive.

With `CN1C[C@@H](CO)O[C@@H](n2cnc3c(N4CCN(CCO)CC4)ncnc32)C1`, the GFP+ MAC1+ double positive worked out at 1.5% and the compound was classed as inactive.

Consider `COc1cnc(-c2ccccn2)nc1Oc1ccc(C(C)(C)C)cc1`, for which the GFP+ MAC1+ double positive worked out at 12.1% and the normalized GFP-positive differentiation is 308% (active).

For `C=C1C(=O)[C@]23C[C@H]1CCC2[C@@]1(C)C(C[C@@H]3O)[C@](C)(C(=O)O)CC[C@@H]1O` (some centres undefined), the GFP+ MAC1+ double positive is 3.8% and the normalized GFP-positive differentiation was 13.1% (active).

On to `Cn1c(C(=O)NCCCN2CCN(c3cccc(Cl)c3)CC2)cc2c(=O)n(C)c3ccccc3c21`, for which the GFP+ MAC1+ double positive was 11.3% and the normalized GFP-positive differentiation was 36.1% (active).

On to `CCOC(=O)[C@]12CCCC=C1N(CCC1=CCCCC1)C(=O)[C@H](CC(=O)NCCCCc1ccccc1)C2`, for which the GFP+ MAC1+ double positive was 2.2% and the call was inactive.

Take `C=CCC[C@H](CCCCC)OC(=O)/C=C/[C@H](O)[C@@H](O)C[C@@H](O)CC=C`: the GFP+ MAC1+ double positive was 1.1% and the outcome was inactive.

Take `Cc1ccc(F)c(S(=O)(=O)NC(=O)C2(C)CCN2C(=O)c2ccco2)c1` (centres undefined): the GFP+ MAC1+ double positive stood at 0.9% and the compound was called inactive.

For the compound `Cc1ccc(S(=O)(=O)N(C)c2nc3ccccc3n3c(C(C)C)nnc23)cc1`, the GFP+ MAC1+ double positive is 2% and the normalized GFP-positive differentiation was 94.1% (active).

`CCc1noc(C)c1C(=O)N1CCCC(N2CCN(c3ccc(F)cc3)CC2)C1` (centres undefined): the GFP+ MAC1+ double positive was determined as 5.3% and the normalized GFP-positive differentiation was 46.7% (active).

Turning to `O=C(NCc1ccc(F)cc1)c1cc(C2CCCCN2C(=O)c2ccccn2)on1` (centres undefined), the GFP+ MAC1+ double positive was determined as 2.6% and the compound was called inactive.

As for `CCOC(=O)[C@]12CCCC=C1N(CCC1=CCCCC1)C(=O)[C@H](CC(=O)N1CCN(C(=O)c3ccco3)CC1)C2`, the GFP+ MAC1+ double positive turned out to be 2.3% and the compound was classed as inactive.

`Cc1cc2nc(-c3ccc(F)cc3)c(Cc3ccsc3)n2c(C)c1Br`: the GFP+ MAC1+ double positive came to 1.3% and the compound was classed as inactive.

For the compound `COc1cccc(-c2nc3n(n2)C(c2ccccc2Cl)C(C(N)=O)=C(C)N3)c1` (centres undefined), the GFP+ MAC1+ double positive is 1.5% and the compound was called inactive.

With `CCOC1=C2[C@@H](CN(S(=O)(=O)c3ccc(C)cc3)[C@H]2c2ccccc2F)[C@H]2C(=O)N(Cc3ccccc3)C(=O)[C@H]2C1`, the GFP+ MAC1+ double positive was found to be 1.5% and the compound was classed as inactive.

For the compound `O=C(c1ccc(Oc2ccc(Cl)cc2)c([N+](=O)[O-])c1)N1CCCC1`, the GFP+ MAC1+ double positive was 0.9% and the compound was classed as inactive.

In the case of `Cc1cccc(C)c1NC(=O)C(c1cccc2ccccc12)n1c(=O)c(-c2ccco2)nc2ccccc21` (centres undefined), the GFP+ MAC1+ double positive came out at 3.2% and the call was inactive.

As for `Cc1ccc(-n2nc3cc(C)c(NC(=O)c4cccnc4)cc3n2)cc1`, the GFP+ MAC1+ double positive is 5.5% and the normalized GFP-positive differentiation was 15.8% (active).

Take `O=C(CCCN1C(=O)CCC1=O)Nc1ccc(Cl)c(C(F)(F)F)c1`: the GFP+ MAC1+ double positive came out at 8.3% and the normalized GFP-positive differentiation was 22.8% (active).

Turning to `O=C(C[C@H]1CC[C@H]2[C@@H](COC[C@H](O)CN2C(=O)c2ccccn2)O1)N1CCN(c2ccccc2)CC1`, the GFP+ MAC1+ double positive is 2.6% and the compound was called inactive.

With `O=C(CC[C@H]1O[C@@H](n2ccc(=O)[nH]c2=O)[C@H](O)[C@@H]1O)N[C@H](Cc1ccccc1)C(=O)NCCCN1CCCC1=O`, the GFP+ MAC1+ double positive came out at 0.7% and the call was inactive.

In the case of `O=C(O)c1ccc(NN=CC2=C(N3CCOCC3)/C(=C/c3ccccc3)CC2)cc1`, the GFP+ MAC1+ double positive came to 0.1% and the compound was classed as inactive.

Turning to `CC(=O)OCC(C)n1c(=O)c2ccccc2n1C(C)=O` (centres undefined), the GFP+ MAC1+ double positive worked out at 1% and the outcome was inactive.

Consider `CC(C)(C)NC(=O)C(CCc1ccccc1)n1c(=O)c(-c2ccccc2)nc2ccccc21` (centres undefined), for which the GFP+ MAC1+ double positive is 3.2% and the result was inactive.

For the compound `Cc1[nH]c2ccccc2c1C(=O)COC(=O)c1c(-c2ccccc2)noc1C`, the GFP+ MAC1+ double positive was determined as 0.6% and the call was inactive.

With `COc1ccc(CN(Cc2ccc(OC)cc2)C(=O)c2cccs2)cc1`, the GFP+ MAC1+ double positive was found to be 0.3% and the call was inactive.

For the compound `CCN(C(=O)COC(=O)c1ccccc1O)c1cccc2ccccc12`, the GFP+ MAC1+ double positive turned out to be 0.7% and the normalized GFP-positive differentiation is 11.2% (active).

Consider `CCCCc1c(-c2ccc(Cl)cc2)ncn1CCc1ccccc1OC`, for which the GFP+ MAC1+ double positive was 2.2% and the outcome was inactive.

With `CCCCN(C=O)c1c(CC)nc2c(OCCC3CCCCC3)cccn12`, the GFP+ MAC1+ double positive amounted to 0.7% and the call was inactive.

`CC(OC(=O)CCCc1c[nH]c2ccccc12)C(=O)Nc1ccc(S(N)(=O)=O)cc1` (centres undefined): the GFP+ MAC1+ double positive came out at 0.5% and the compound was classed as inactive.

With `COCCNC(=O)C1CCCN(Cc2ccccc2Cl)CC1` (centres undefined), the GFP+ MAC1+ double positive amounted to 0.5% and the result was inactive.

As to `Cc1ccc(S(=O)(=O)NC(=O)COc2ccccc2C)cc1`, the GFP+ MAC1+ double positive was determined as 0.4% and the call was inactive.

Take `O=C(c1cc(-c2ccco2)nc2ccccc12)N(Cc1nnc(-c2ccc(Cl)cc2)o1)C1CC1`: the GFP+ MAC1+ double positive came to 1.9% and the normalized GFP-positive differentiation is 11.9% (active).

`CCCCn1c(N)c(N(CCOC)C(=O)c2cccc(S(=O)(=O)N3CCCCC3)c2)c(=O)[nH]c1=O`: the GFP+ MAC1+ double positive is 0.5% and the call was inactive.

`C[C@H](NC(=O)c1nc[nH]c1C(=O)NCC(=O)OC(C)(C)C)C(=O)OCc1ccccc1`: the GFP+ MAC1+ double positive came to 0.8% and the compound was classed as inactive.

As to `C[C@H]1COc2cc(N3CCSCC3)ccc2S(=O)(=O)N1`, the GFP+ MAC1+ double positive stood at 0.8% and the compound was classed as inactive.

With `Cc1cc(=O)oc(C)c1C(=O)NCc1ccc(F)cc1`, the GFP+ MAC1+ double positive was 9.2% and the result was inactive.

Regarding `COc1ccc(C2OC(CCc3ccccc3)Cc3[nH]c(=S)[nH]c(=O)c32)cc1` (centres undefined), the GFP+ MAC1+ double positive was determined as 1.5% and the outcome was inactive.

For `COc1cc(C2CC(=O)c3cnc(NC(C)=O)nc3C2)cc(OC)c1OC` (centres undefined), the GFP+ MAC1+ double positive worked out at 0.9% and the call was inactive.

As for `COC(=O)[C@@]1(Sc2ccc(C)cc2)CC(=O)N(c2cccc(SC)c2)[C@@H]1c1ccccc1`, the GFP+ MAC1+ double positive is 0.4% and the result was inactive.

As for `CCCCNC(=O)OC1CC2CC1[C@H]1CCCCN1C2=O` (some centres undefined), the GFP+ MAC1+ double positive came out at 0.8% and the compound was called inactive.
